PubChem BioAssay (Tox21)
Inconclusive results are not listed. Unmarked numbers belong to inactive results. Calls of active or inactive are those of the source. Calls come from the whole dose curve; as a rule, active = well fitted inhibition curve with a large enough effect in the repeat runs; inconclusive = weak or mixed curves; inactive = no such curve, though single readings can be large or run the other way.

target: Cytochrome P450 2C19 (Homo sapiens) (UniProt P33261); assay: Cytochrome P450 Family 2 Subfamily C Member 19 (CYP2C19) small molecule antagonists: luciferase reporter qHTS assay (AID 1671197); conditions: P450-Glo CYP2C19 enzyme, luciferin luminescence, 1 h; series mostly up to 115 µM; activity change, negative = inhibition: at the top concentration; note: nearly all actives have a fitted effect of over 65% in size
Sequence (P33261 whole entry, looked up): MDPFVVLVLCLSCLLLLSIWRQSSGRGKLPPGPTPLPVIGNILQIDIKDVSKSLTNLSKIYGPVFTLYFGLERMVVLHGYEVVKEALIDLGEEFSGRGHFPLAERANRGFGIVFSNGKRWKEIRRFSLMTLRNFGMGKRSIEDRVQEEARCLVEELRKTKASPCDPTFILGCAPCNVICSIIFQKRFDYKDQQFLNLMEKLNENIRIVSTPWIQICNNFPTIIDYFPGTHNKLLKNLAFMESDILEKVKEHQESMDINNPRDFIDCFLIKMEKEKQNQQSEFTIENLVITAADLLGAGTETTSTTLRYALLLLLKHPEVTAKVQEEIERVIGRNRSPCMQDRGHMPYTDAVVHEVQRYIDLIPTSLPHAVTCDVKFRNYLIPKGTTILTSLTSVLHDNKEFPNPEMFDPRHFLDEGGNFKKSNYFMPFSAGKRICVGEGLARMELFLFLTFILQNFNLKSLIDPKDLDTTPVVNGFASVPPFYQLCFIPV
Excerpt: National Center for Advancing Translational Sciences [NCATS]
U.S. Environmental Protection Agency [EPA]
National Institutes of Environmental Health Sciences [NIEHS]
National Toxicology Program [NTP]
U.S. Food and Drug Administration [FDA]
Cytochrome P450 (CYP) enzymes are membrane-bound hemeproteins that play a key role in metabolism of drugs and xenobiotics. Evaluation of the effect of chemicals on CYP isozymes is useful to minimize the adverse drug reactions and toxicities in drug development process. Tox21 chemicals were tested for their effect on CYP enzyme activities by using P450-Glo (TM) screening systems (Promega Corporation, Madison, WI). These systems provide a luminescent method containing proluciferin substrates and are converted to luciferin products by CYP isozymes. The luciferin products formed are detected with a luciferin detection reagent, and the amount of light produced is proportional to CYP activity. P450-Glo (TM) CYP2C19 screening system (Catalog. No. V9880) was used to detect the compounds that interfere in CYP2C19 activity. The positive control compound used for CYP2C19 assay is ketoconazole (Sigma-Aldrich, St. Louis, MO).
Tox21 Assay Protocol Summary:
Two ul of enzyme-substrate mix was dispensed into medium binding white/solid 1536-well plates (Greiner Bio-One North America Inc., Monroe, NC) using a BioRaptr Flying Reagent Dispenser (FRD, Beckman Coulter, Brea, CA). Compounds dissolved in DMSO and positive control (ketoconazole) were transferred to the assay plates at 23 nl using a Pintool station (Wako, San Diego, CA). The assay plates were incubated at room temperature for 10 min. Then 2 ul of NADPH regeneration solution was added to each well of the assay plates using an FRD and incubated at 37C for 1 h. The reaction was stopped by adding 4 ul of detection reagent using an FRD and after 20 min incubation at room temperature the luminescence signal was measured using a ViewLux plate reader (Perkin Elmer, Shelton, CT). Data were expressed as relative luminescence units.
% is set by controls: 0 for no effect and ±100 for the full control effect; potency is the fitted concentration of half-maximal effect.

| SMILES | Potency | activity change, negative = inhibition |
| --- | --- | --- |
| COC(CC(C)CCCC(C)(C)O)OC (stereo not given) | 35.6 µM (active) | – |
| COC(OC)OC | – | 28.4% |
| CNc1c2c(nn1C)CCCC2 | – | 29.1% [at 52.9 µM] |
| CC(=O)OC(C)C[N+](C)(C)C (stereo not given) | – | 9.2% [at 52.9 µM] |
| Cc1oc(=O)oc1COC(=O)[C@@H]1N2C(=O)[C@@H](NC(=O)[C@H](N)c3ccccc3)[C@H]2SC1(C)C | – | -0.431% [at 52.9 µM] |
| COc1cc(S(=O)(=O)Nc2ccccc2)c(OC)cc1N | 15.9 µM (active) | – |
| CC(=O)Oc1cccc(O)c1 | – | 11.7% [at 52.9 µM] |
| COC1CCC=CO1 (stereo not given) | – | -7.3% |
| Cc1cccc(C)c1NC(=O)c1cc(S(N)(=O)=O)c(Cl)cc1O | – | 19.7% [at 52.9 µM] |
| CCCCCCCC(=O)OCCCCCC | – | 11.7% |
| Oc1cccc2[nH]ccc12 | – | -2.59% [at 52.9 µM] |
| CCCOC(=O)c1c(Cl)c(Cl)c(Cl)c(Cl)c1C(=O)OCCC | 7.1 µM (active) | – |
| Cc1ccc(Nc2c(F)cccc2Cl)c(CC(=O)O)c1 | 8.71 µM (active) | – |
| c1ccc2sc(SSc3nc4ccccc4s3)nc2c1 | 4.77 µM (active) | – |
| NC(=O)c1ccccc1[N+](=O)[O-] | – | 4.69% |
| CNS(=O)(=O)c1cc(C(=O)N2CCC(CCN3C4CCC3CC(n3c(C)nc5ccccc53)C4)(c3cccc(F)c3)CC2)c(Cl)cc1F (stereo not given) | 63.3 µM (active) | – |
| Cc1cc(CCC(=O)OCCOCCOCCOC(=O)CCc2cc(C)c(O)c(C(C)(C)C)c2)cc(C(C)(C)C)c1O | 2.76 µM (active) | – |
| CC(CCc1ccc(O)cc1)NCCc1ccc(O)c(O)c1 (stereo not given) | – | -19.8% [at 52.9 µM] |
| COc1cc(NS(=O)(=O)c2ccc(N)cc2)nc(C)n1 | – | 10.6% [at 52.9 µM] |
| CCCc1nc2c(C)cc(-c3nc4ccccc4n3C)cc2n1Cc1ccc(-c2ccccc2C(=O)O)cc1 | 7.76 µM (active) | – |

| SMILES | Potency | activity change, negative = inhibition |
| --- | --- | --- |
| CCN(Cc1cccc(S(=O)(=O)O)c1)c1ccc(C(=C2C=CC(=[N+](CC)Cc3cccc(S(=O)(=O)O)c3)C=C2)c2ccc(O)cc2S(=O)(=O)[O-])cc1 | 13.6 µM (active) | – |
| CCCCCCCCCCCCCC(=O)OCC(O)CO (stereo not given) | 35.6 µM (active) | – |
| CNC1CCCN(c2c(F)cc3c(=O)c(C(=O)O)cn(C4CC4)c3c2OC)C1 (stereo not given) | – | 25.1% [at 52.9 µM] |
| CCCCC[C@H](O)/C=C/[C@H]1[C@H](O)CC(=O)[C@@H]1C/C=C\CCCC(=O)O | – | -0.561% [at 52.9 µM] |
| CC(C)(C)NCC(O)COc1cccc2c1C[C@H](O)[C@H](O)C2 (stereo not given in full) | – | 6.26% [at 52.9 µM] |
| CCOC(=O)Oc1ccc(CCNC(=O)[C@H](CCSC)NC(C)=O)cc1OC(=O)OCC | – | -5.38% [at 52.9 µM] |
| O=S(=O)(Cl)c1c(Cl)cccc1Cl | – | -21.9% |
| COc1ccc(CCN(C)CCCN2CCc3cc(OC)c(OC)cc3CC2=O)cc1OC | – | -9.17% [at 52.9 µM] |
| CC1CCc2nccnc21 (stereo not given) | – | 21.1% |
| CC(=O)C(C)=O | – | -11.1% |
| CC(=O)OCCC1CCCCC1 | – | 21.6% |
| CC1CCCO1 (stereo not given) | – | 3.8% |
| CC1=C2[C@@H]([C@H](C)CC[C@H]2/C=C(\C)C(=O)O)[C@H](O)C1 | – | -11.5% |
| COC(C)(C)OC | 69 µM (active) | – |
| O=[N+]([O-])c1ccc2ncccc2c1 | 40 µM (active) | – |
| CC(C)c1ccc(C(=O)N=C(N)N)cc1S(C)(=O)=O | – | -5.48% [at 52.9 µM] |
| CC[C@H]1OC(=O)[C@H](C)[C@@H](O[C@H]2C[C@@](C)(OC)[C@@H](O)[C@H](C)O2)[C@H](C)[C@@H](O[C@@H]2O[C@H](C)C[C@H](N(C)C)[C@H]2O)[C@](C)(O)C[C@@H](C)CN(C)[C@H](C)[C@@H](O)[C@]1(C)O | – | 10.6% [at 52.9 µM] |
| Cc1ccc(S(=O)(=O)NC(=O)NC2CCCCC2)cc1 | – | 14.7% [at 52.9 µM] |
| C=CC(=O)NC(C)C | – | -9.41% |
| C[C@@H]1[C@H](O)[C@@H](C)/C=C/C=C\C=C\C=C\C=C\C=C\C=C\[C@H](O[C@@H]2O[C@H](C)[C@@H](O)[C@H](N)[C@@H]2O)C[C@@H]2O[C@](O)(C[C@@H](O)C[C@@H](O)[C@H](O)CC[C@@H](O)C[C@@H](O)CC(=O)O[C@H]1C)C[C@H](O)[C@H]2C(=O)O (stereo in doubt) | – | -3.68% |
